Hits are enriched below; roughly 2.7% of the tested compounds scored in any of these assays.
ClpP mod – qHTS Assay for Activators of ClpP; ATP-dependent Clp protease proteolytic subunit (Bacillus subtilis (strain 168)), P80244; purified B. subtilis ClpP, FRET peptide cleavage, 20 min; Potency, µM (highest dose often 57.5 µM), inactives show at the top dose activity change, negative = active; 340,000 tested, 1.9% active; AID 651965, 2013; active = well fitted falling curve with a large enough effect; inconclusive = small, poorly fitted or top-dose-only effect; inactive = no such curve, though single readings can be large or run the other way; note: potency is the fitted concentration of half-maximal effect; the source files actives as falling curves though it sought activators and does not explain the sign; nearly all actives have a fitted effect of over 65% in size
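Buffer: 100 mM Tris/HCl pH8, 100 mM KCl, 0.05% low protease BSA, 2.5% glycerol, 0.01% Tween-20. ClpP 10 microg/mL final; 20 min RT; delta FRET normalized to ADEP and DMSO controls.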
RXFP1 ag – agonists of human relaxin receptor RXFP1; Q9HBX9; HEK293T-RXFP1 cAMP TR-FRET, 30 min; response scale: percent of porcine relaxin response, buffer zero; Potency, µM (titrated, usually from 57.5 µM), without a hit: at the highest dose activation, usual class: activators; 370,000 tested, 0.3% active; AID 2676; active = well fitted activation curve with a large enough effect; inconclusive = small, poorly fitted or top-dose-only effect; note: potency is the fitted concentration of half-maximal effect; % is set by controls: 0 for no effect and ±100 for the full control effect; nearly all actives have a fitted effect of over 60% in size
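HEK293T cells stably expressing RXFP1 were pretreated with the PDE4 inhibitor Ro 20174, exposed to compounds for 30 min at 37C, lysed, and cAMP was read by TR-FRET. Data normalized to buffer (basal) and 29 nM porcine relaxin (100%).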
pAkt inh – blocks phosphorylation of Akt; activity change, % for hits at 50 µM; 360,000 tested, 0.32% active; Neuro2A IGF-stimulated pAkt S473 HTRF, 20 min; active compounds read low; in the data active = activity change below about -80%; inconclusive = mostly about -51% to -80%; note: % is set by controls: 0 for no effect and ±100 for the full control effect
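Neuro2A cells in DMEM with 0.5% FBS, overnight at 37 deg C, given compound at single 50 µM final, then IGF (6 nM final) for 20 min at 37 deg C. Lysed; phospho-Akt Ser473 by HTRF after 24 h, 665/615 ratio.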
gsp antag – gsp mutant antagonism | gsp-mutant cells, cAMP HTRF, 30 min | Potency, µM (top dose mostly 76.9 µM), for the others: at the top dose activity change, negative = inhibition, hits mostly inhibitors | 340,000 tested, 0.4% active; calls by dose curve; cell line not stated here;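 note: intracellular cAMP measured with PDE inhibitor Ro 20-1724 present during compound exposure; potency is the fitted concentration of half-maximal effect; % is set by controls: 0 for no effect and ±100 for the full control effect; nearly all actives have a fitted effect of over 65% in size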
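HTRF cAMP read-out (cAMP-d2 plus anti-cAMP antibody-K in lysis buffer, 30 min RT). Before lysis, cells are exposed to compounds with […] for 30 min at 37C in DPBS containing Ca/Mg, BSA and Tween 20.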
RXFP1 antag – RXFP1 (human) relaxin receptor antagonism; Q9HBX9; 350,000 tested, 0.59% active; activity change, negative = inhibition, % at 57.5 µM; HEK293-RXFP1, relaxin-stimulated cAMP HTRF, 30 min; active compounds read low;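 active = activity change of -60% or lower, but not beyond a set lower limit; inconclusive = change between -60% and -40%, or beyond the set limit; inactive = change above -40%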; note: % is set by controls: 0 for no effect and ±100 for the full control effect
gsp ag – activates gsp, the McCune-Albright syndrome mutation; gsp mutant cells, cAMP HTRF, 30 min; Potency, µM (highest dose often 76.9 µM), for inactives: at the top dose activation (cAMP increase), most hits filed as activators; 340,000 tested, 0.13% active; AID 624287; active = well fitted activation curve with a large enough effect; inconclusive = small, poorly fitted or top-dose-only effect, or another doubt; inactive = no such curve, though single readings can be large or run the other way; cell line not stated here;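 note: phosphodiesterase inhibitor Ro 20-1724 added with compounds to block cAMP breakdown; potency is the fitted concentration of half-maximal effect; nearly all actives have a fitted effect of over 60% in size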
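Cells in DMEM/10% FBS with G418 were pretreated with compounds in DMSO plus […] (300 uM stock) for 30 min at 37C. cAMP was measured by HTRF (cAMP-d2 plus anti-cAMP antibody-K) after 30 min at room temperature.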
The depositor's hits bear a star; i = inactive; ? = inconclusive; / = not tested or not shown; [ ] = remark or other dose.

SMILES | ClpP mod | RXFP1 ag | pAkt inh | gsp antag | RXFP1 antag | gsp ag
CC[N+]1(CC)CCC(OC(=O)C(O)(c2ccccc2)c2ccccc2)C1 (configuration not stated) | / | / | / | / | 10 | /
CC(C)CCOC(=O)c1c(N)n(CC2CCCO2)c2nc3ccccc3nc12 (configuration not stated) | 28µM* | 0% | i | -22% | -11 | -38%
CCCCn1c(N)c(C(=O)OCCOC)c2nc3ccccc3nc21 | / | 5% | i | 19% | 9 | 3%[15.4 µM]
CC[C@H](O)C(C[C@H](C)N(C)C)(c1ccccc1)c1ccccc1 | / | / | / | / | 18 | /
Nc1ccc2c3c(cccc13)CC2 | 14µM* | -1% | i | 13% | 11 | -1%
Cn1cc(C(=O)N2CCC3(CC2)OCCO3)c2c3ccccc3n(C)c2c1=O | 14µM* | 1% | i | -2% | 7 | 12%
Cc1ccc(-n2c(O)c(C=NCCN3CCOCC3)c(=O)[nH]c2=O)cc1 | -11% | -2% | -128%* | 0% | -10 | 3%
CC(C)c1ccc(N=Nc2c(O)[nH]c(=O)[nH]c2=O)cc1 | 1% | -1% | i | -6% | 0 | -69%
COc1ccc(NC(=O)c2ccccc2SCc2ccccc2)cc1 | -2% | / | i | / | -1 | -193%
Cc1ccc2c(c1)C1CN(C)CCC1N2 (configuration not stated) | / | / | / | / | 8 | /
O=C(c1ccccc1)c1ccc(N=Nc2c(O)[nH]c(=O)[nH]c2=O)cc1 | -2% | 5% | i | -2% | 9 | -8%
O=c1[nH]c(O)c(C=Nc2ccc(Cl)cc2Cl)c(=O)[nH]1 | / | 6% | i | 7% | -3 | -42%
CC(C)n1c(O)c(C2c3cc(Cl)ccc3Oc3[nH]c(=O)n(C(C)C)c(=O)c32)c(=O)[nH]c1=O (configuration not stated) | / | 1% | i | -21% | -84* | 17%[15.4 µM]
CCOC(=O)C(O)(c1ccc(N(CC)S(=O)(=O)c2ccccc2)cc1)C(F)(F)F (configuration not stated) | -1% | 2% | i | -9% | -7 | -24%
Cc1cc(C)cc(N2C(=O)NC(=O)/C(=C\c3cccn3-c3ccccc3)C2=O)c1 | -21% | 1% | i | -7% | -15 | -20%
CC(Cc1ccccc1)NCCCCl (configuration not stated) | / | / | / | / | -7 | /
O=c1[nH]c(=S)[nH]c(O)c1N=Nc1ccc(SC(F)F)cc1 | / | 12% | i | -12% | -71* | 16%[15.4 µM]
NCC(CC(=O)O)c1ccc(Cl)cc1 (configuration not stated) | 0% | -1% | -108%* | 11% | 3 | -15%
Cn1c2ccccc2c2c(C(=O)N3CCC4(CC3)OCCO4)cn(C3CCCCC3)c(=O)c21 | 18µM* | 1% | i | 1% | 2 | 10%
Cc1ccc(N/N=C/C=C/c2ccco2)cc1 | 13µM* | / | i | 0% | -2 | 10%[15.4 µM]
O=C(Nc1ccc2nc(SCC(=O)N3CCCc4ccccc43)sc2c1)c1ccccc1F | 18µM* | 3% | / | / | -22 | /
C[C@H](CO)N1C[C@H](C)[C@H](CN(C)C(=O)N[C@H](C)c2ccccc2)OCc2ccccc2-c2c(n(C)c3ccccc23)C1=O | -3% | / | i | / | -1 | -34%
Nc1ccc2c(c1)Cc1ccccc1-2 | 11µM* | 0% | i | 9% | -5 | 23%
COc1ccc(N2C(=O)/C(=C/C=C/c3ccccc3[N+](=O)[O-])C(=O)NC2=S)cc1 | / | 1% | i | -6% | -77* | -4%[15.4 µM]
COc1cccc2c1C(=O)c1c(O)c3c(c(O)c1C2=O)C[C@@](O)(C(=O)CO)CC3OC1CC(N2CCOC(OC)C2)C(O)C(C)O1 (some centres not stated) | / | / | / | / | -19 | /
SMILES | ClpP mod | RXFP1 ag | pAkt inh | gsp antag | RXFP1 antag | gsp ag
CCCCCCOC(=O)c1ccccc1N | 22µM* | 0% | i | -4% | 1 | 10%
COc1cccc(N2C(=O)NC(=O)/C(=C/c3ccc4c(c3)Cc3ccccc3-4)C2=O)c1 | 1% | 1% | i | 4% | -12 | -50%[15.4 µM]
CC1(C)CC/C(=C\c2ccc(Cl)cc2)C1(O)Cn1cncn1 (configuration not stated) | / | / | / | / | -35 | /
Cc1cccc(C(=O)NC2CC3CCCC(C2)N3Cc2ccccc2)c1 (configuration not stated) | / | 1% | i | 6% | 4 | -47%
c1ccc2c(CN3CCN(C4CCCCC4)CC3)c[nH]c2c1 | -1% | -1% | i | 6% | -18 | -30%
N#CC(C#N)=NNc1ccc([N+](=O)[O-])cc1 | / | 1% | i | 50µM* | -29 | -19%
O=C(O)COc1ccc(Cl)cc1Cl | 1% | / | i | 12% | 2 | -47%
Cc1ccc(-c2c(C)n3c4c(=O)n(C)c(=O)n(C)c4nc3n2CCO)cc1 | 1% | ? | / | / | -9 | /
C=CCC1=C(C)C(OC(=O)C2C(C=C(C)C)C2(C)C)CC1=O (configuration not stated) | / | / | / | / | -70* | /
CCN(CC)C(=O)c1ccc(NC(=O)CCn2nc(-c3ccc(C)cc3)c3ccccc3c2=O)cc1 | -4% | 1% | / | / | -79* | /
Cc1cc(OC(C)C(=O)NCC(O)c2ccccc2)c2c3c(c(=O)oc2c1)CCCC3 (configuration not stated) | 4% | 4% | i | -25% | 3 | -38%
CN1CCCC1c1ccc(=O)[nH]c1 (configuration not stated) | 32µM* | / | i | 1% | -2 | -4%
O=c1nc(/C=C/c2ccc(Cl)cc2Cl)cc(C(F)(F)F)[nH]1 | -6% | 0% | i | -5% | -75* | ?
CC(C)CN(C(=O)CN1CC=C(c2ccccc2)CC1)c1c(N)n(CC(C)C)c(=O)[nH]c1=O | / | 1% | i | 1% | -27 | 27%
O=C1OC(CCN2CCCCC2)OC1(c1ccccc1)c1ccccc1 (configuration not stated) | / | / | / | / | 21 | /
CCCCCCn1c(N)c(C(=O)NCCN2CCOCC2)c2nc3ccccc3nc21 | 25µM* | 1% | / | 11% | -9 | -29%
O=[N+]([O-])/C=C/c1c(Cl)cccc1Cl | 0% | / | i | 15% | -67* | 7%
O=C(c1ccc2nc3ccc(Cl)cc3c(=O)n2c1)N1CCC2(CC1)OCCO2 | 14µM* | / | i | 6% | -6 | ?
COc1ccc(C2=C(C(C)=O)Sc3nnc(-c4ccc(Cl)cc4)n3N2C(C)=O)cc1OC | ? | 1% | / | / | -6 | /

Source: PubChem BioAssay (National Center for Advancing Translational Sciences (NCATS))
